From PubChem BioAssay AID504332 (National Center for Advancing Translational Sciences (NCATS), 2011)
Among all 350,000 compounds or so, about 31,000 (8.9%) were called active. Roughly 15% stayed inconclusive and do not appear here. This is one part of a sample in which actives are shown more often than they occur. The call rests on the fitted dose curve; in most records, active means well fitted inhibition curve with a large enough effect; inconclusive means small, poorly fitted or top-dose-only effect; inactive means no such curve, though single readings can be large or run the other way.

Target: Histone-lysine N-methyltransferase EHMT2 (Homo sapiens) (UniProt Q96KQ7)
Sequence (Q96KQ7 913-1193 limits assumed): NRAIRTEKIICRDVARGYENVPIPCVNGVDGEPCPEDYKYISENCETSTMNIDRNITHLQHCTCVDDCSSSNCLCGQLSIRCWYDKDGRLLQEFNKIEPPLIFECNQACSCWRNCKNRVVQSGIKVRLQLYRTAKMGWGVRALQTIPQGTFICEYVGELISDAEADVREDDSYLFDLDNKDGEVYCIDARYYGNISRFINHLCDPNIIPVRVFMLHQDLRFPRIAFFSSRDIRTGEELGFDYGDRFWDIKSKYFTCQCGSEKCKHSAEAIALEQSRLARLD
Assay: qHTS Assay for Inhibitors of Histone Lysine Methyltransferase G9a; further: nearly all actives have a fitted effect of over 75% in size
Details: G9a H3K9 monomethylation, AlphaScreen, 2 h; series mostly up to 59 µM; activity, negative = inhibition: at the top concentration
Outline: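 Methyltransferase reactions run at room temperature for 2 h (20 nM enzyme, 500 nM biotin-H3K9 peptide, 20 uM SAM) after a 15 min compound preincubation; product detected by AlphaScreen beads and anti-H3K9me1 antibody.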
On the % scale 0 is the no-effect control and ±100 the full control effect; potency means the concentration at half of the fitted maximal effect.

activity, negative = inhibition, inactive:
CCOC(=O)N1CCN(C(=O)c2ccc(S(=O)(=O)c3ccc(C)cc3)c(NC(C)=O)c2)CC1 29.4% [at 0.501 µM], O=C(CN1CCN(c2ccc(Cl)cc2)CC1)N1CCCC1 12.3%, N#C/C(=C/c1ccc(-c2ccccc2[N+](=O)[O-])o1)C(=O)NCCN1CCCCC1 16.8% [at 12.7 µM], CCOC(=O)c1cc(NC(=O)c2ccc(F)cc2)c(=O)n2c1oc1ccccc12 -36%, CCOc1ccc(NC(=O)CCC(=O)N2CC(C)Oc3ccc(C)cc32)cc1 (stereo not given) 2.04%, O=C(CCS(=O)(=O)c1ccccc1)NC1CCCC1 -7.56% [at 102 µM], O=C(c1cncc(Br)c1)N1CCN(c2ccc([N+](=O)[O-])cc2)CC1 -29.7%, COc1ccc(/C=C(\C#N)C(=O)OCC(=O)N(C)C2CCS(=O)(=O)C2)cc1 (stereo not given) 1.94% [at 102 µM], O=C(NC1CC(=O)N(c2ccccc2)C1)c1ccco1 (stereo not given) -2.6%, CN(C)S(=O)(=O)c1ccc(N2CCCC2)c(C(=O)Nc2ccc(Br)cc2F)c1 26.4% [at 2.33 µM], Cc1ccc2cccc(NC(=O)c3ccc(OC(C)C)cc3)c2n1 4.14%, CCOc1ccc(C(=O)NCC(=O)N2CCN(c3ccc(C(F)(F)F)cn3)CC2)cc1 13.9%, O=C(Nc1ccccc1[N+](=O)[O-])C1C(c2ccccc2)=C1c1ccccc1 24.3% [at 0.501 µM], Cn1cnc([N+](=O)[O-])c1Sc1n[nH]c(N)n1 0.592% [at 102 µM], CCCCNC(=O)CCn1c(=S)[nH]c2cc3c(cc2c1=O)OCO3 5.03% [at 0.0925 µM], COC(=O)c1ccccc1NC(=O)c1cnn(-c2ccc(F)cc2)c1-n1cccc1 -2.86%, COc1ccc2cc(C3=CC(=O)C[C@H](c4ccc5c(c4)OCO5)C3)ccc2c1 7.57% [at 0.501 µM], CC(C)NC(=O)NC(=O)COC(=O)c1ccc(NC(=O)CC#N)cc1 -1.05%, COC(=O)CN1C(=O)CSc2ccc(S(=O)(=O)Nc3cc(C)ccc3C)cc21 -6.35%, O=C(CSc1nc2c(c(=O)[nH]1)CN(Cc1ccc3c(c1)OCO3)CC2)Nc1cc(F)ccc1F -25.9%, CC(=O)c1nc2ccccc2n1Cc1ccccc1 4.37% [at 102 µM], O=C(CCCC(=O)N1CCN(c2cccc(Cl)c2)CC1)c1ccccc1 53.4% [at 102 µM], CCc1ccccc1N1C(=O)CN(S(=O)(=O)CC)CC1(C)C(=O)NC1CCCCC1 (stereo not given) -17.2%, Cc1cc(C(=O)NNC(=O)c2ccccc2O)c(C)o1 72.2% [at 12.7 µM], Cc1cccc(N2C(=O)CC(SC(N)=Nc3ccccc3)C2=O)c1 (stereo not given) -5.18% [at 102 µM], COc1ccc2nc(Nc3nc(-c4cc5ccccc5oc4=O)cs3)sc2c1 22.6%, CC(Sc1nnc(-c2ccccc2F)n1C1CC1)C(N)=O (stereo not given) -3.42%, COc1ccc(Cl)cc1NC(=O)CSc1nc2ccccc2c2nc(-c3ccccc3)nn12 -3.83%, NC(=O)c1ccsc1NC(=O)COC(=O)COc1ccc(C=O)cc1 -1.54% [at 12.7 µM], COc1ccc(-c2nnc(SCC(=O)Nc3ccc(C(C)C)cc3)nc2-c2ccc(OC)c(OC)c2)cc1OC -3.65%, Cc1cccc(NC(=O)Cn2c(=O)n(CCC(C)C)c(=O)c3cccnc32)c1 -1.53%, CCCCOc1ccc(C(=O)N2CC(=O)Nc3ccc(Br)cc3C2c2ccc(F)cc2)cc1 (stereo not given) -34.7%, COc1cccc(-n2c(=S)sc3c(=O)n(-c4ccccc4OC)c(SCC4OCCO4)nc32)c1 13.6%, COc1cccc(CNCc2c(C(=O)O)n(Cc3ccc(C)cc3)c3cc(C)ccc23)c1OC -34.2%, CCOC(=O)c1ccc(NC(=O)CCn2cnnn2)cc1 -3.16%, O=C(COC(=O)C1CC2CCCC(C1)C2=O)NC(=O)c1ccccc1 (stereo not given) -4.63% [at 12.7 µM], Cc1ccc(CSc2nc3cccnc3n2Cc2ccc(C(=O)NC3CC3)cc2)cc1 10.3%, Cc1cc(/C=C(/C#N)C(=O)Nc2ccc(Cl)cc2)c(C)n1-c1cccnc1 23.3%, Cc1ccc(-c2noc(-c3nnn(-c4cccc(C(F)(F)F)c4)c3N)n2)cc1 -6.96%, CC(C)N(C(=O)CN1CCN(S(=O)(=O)c2ccc(Br)s2)CC1)C(C)C 17.1% [at 2.33 µM], COc1cnc(-c2ccccn2)nc1Oc1ccc(C(C)(C)C)cc1 16.9% [at 102 µM], Cc1nonc1C(=O)N/N=C/c1ccc(O)cc1 15.7%, COc1ccccc1C(=O)CSc1cccc[n+]1[O-] -25.8% [at 102 µM], C=CCn1c(SCC(=O)NC(=O)Cc2ccccc2)nc2ccccc2c1=O 24.2% [at 12.7 µM], Cc1ccc(C2CCN(C(=O)c3cnn(-c4ccccc4Cl)c3C3CCN(C(=O)OC(C)(C)C)CC3)C2)cc1 (stereo not given) -43.6%, O=C(Nc1ccc(Cl)cc1)N1CCc2[nH]c3ccccc3c2C1 9.49% [at 102 µM], COc1ccc(C2(C#N)CCC(C(=O)O)CC2)cc1OC1CCCC1 (stereo not given) -32.8% [at 12.7 µM], O=C(c1ccccc1)c1ccc(OCC(O)CN2CCCC2)cc1 (stereo not given) -37.2% [at 102 µM], O=C(COc1ccc(Cl)cc1)NCc1nnc(SCC(=O)NCC2CCCO2)o1 (stereo not given) 9.29%, Cc1ccc(C)c(NC(=O)c2ccc3nccnc3c2)c1 1.62% [at 102 µM], Cc1cc(NC(=O)C(C)SCC(=O)Nc2ccccc2N2CCCCC2)no1 (stereo not given) -46.6% [at 102 µM], O=C(c1c(F)cccc1F)N1CCN(S(=O)(=O)c2ccc3c(c2)OCCO3)CC1 -0.69% [at 0.501 µM], O=C(Nc1cccnc1)c1cc([N+](=O)[O-])ccc1Cl -28.5% [at 102 µM], CCOC(=O)c1ccc(NC(=O)Cn2cc(S(=O)(=O)Cc3ccccc3F)c3ccccc32)cc1 -3.92%, COc1ccc(OC)c(-c2csc(NC(=O)COC(=O)C3CC3)n2)c1 -10.3%, Cc1nc2cc(NC(=O)Nc3cccc(F)c3)ccc2n1C 23.6% [at 12.7 µM], O=c1c2ccccc2ccc2ccc(P(=O)(O)O)cc12 2.62% [at 0.501 µM], COc1cc(C2C3C(=O)N(c4ccccc4)C(=O)C3ON2c2ccccc2)ccc1O (stereo not given) 12.5%, CSc1ccc(C2C(C(=O)Nc3ccccc3)=C(C)Nc3nc4ccccc4n32)cc1 (stereo not given) -23.8%, CC1CCCN(c2cc3c(cc2F)c(=O)c(S(=O)(=O)c2cccc(Cl)c2)cn3Cc2ccccc2)C1 (stereo not given) 2.11%, CCC(C)NC(=O)Cn1c(=O)n(-c2ccc(Cl)cc2)c(=O)c2c3c(sc21)CCCC3 (stereo not given) -9.15%, O=C(COc1ccc(Cl)cc1)Nc1ccc2c(c1)OCO2 18.4% [at 102 µM], COc1ccc(CNC(=O)C2CC(c3ccc(C(F)(F)F)cc3)=NO2)cc1 (stereo not given) 32.3%, O=C(Nc1ccc(Br)cc1)c1ccc(Br)c(S(=O)(=O)NCc2ccccc2)c1 -2.54%, Cc1ccc(S(=O)(=O)N2CCCCC2)cc1NC(=O)[C@@H]1CCCN1C(=O)c1cccs1 -7.65% [at 12.7 µM], CN(C(=O)c1ccno1)c1nnc(-c2cccnc2)s1 19.5%, Cc1ccc(C(=O)NC(=S)NCc2cccnc2)cc1 -24.2% [at 102 µM], CSc1ccccc1OCc1cc(C(=O)N(C)CCc2c(C)n[nH]c2C)no1 43.1% [at 0.0925 µM], Cc1ccsc1CN(C(=O)c1oc2ccc(Br)cc2c1C)C1CCS(=O)(=O)C1 (stereo not given) -4.15%, COc1cc2c(cc1OC)C(c1cccc([N+](=O)[O-])c1)=NCC2 -8.09% [at 102 µM], COc1ccc(CCNC(=S)N2CCN(S(=O)(=O)c3ccc(F)cc3)CC2)cc1 -16.1% [at 0.501 µM], CN(C)CC(C)(C)CNC(=O)c1cc(Br)cc(Br)c1O -26.2% [at 102 µM], O=c1onc(-c2cccs2)n1Cc1ccccc1 1.14% [at 12.7 µM], CCCCc1cc(=O)oc2cc(C)cc(OCc3nn[nH]n3)c12 17.7%, COc1ccc(/C=N\NC(=O)c2sc(N)nc2C)cc1OC 63.3%, O=C(Nc1ccccc1C(=O)N1CCOCC1)c1ccc(Cl)cc1 -23.7% [at 102 µM], O=C(Cn1c(=O)n(Cc2ccccc2)c(=O)c2sc3ccccc3c21)Nc1ccccc1F 7.47%, CCCCSc1nc2ccccc2[nH]1 15.5% [at 102 µM], CCN(CC)CCn1c2c(c(SCC(=O)Nc3ccc(C(C)C)cc3)nc1=O)CCC2 -34.3% [at 102 µM], CCCCNC(=O)Cn1nc(C)c(S(=O)(=O)N2CCOCC2)c1C 8.75% [at 12.7 µM], CCOC(=O)C1CCN(C(=O)COc2cccc3ccccc23)CC1 9.04% [at 12.7 µM], CCC1(C)NC(=O)N(CC(=O)N2CCN(c3cccc(Cl)c3)CC2)C1=O (stereo not given) 17.9% [at 2.33 µM]

Potency, active:
COC(=O)C(=Nc1ccccc1)/C(C(=O)C(=O)N(C)c1ccccc1)=C(\O)c1ccc(Cl)cc1 20 µM, CCN(CC)c1ccc(NC(=O)CN2CCN(CC(=O)Nc3ccc(Cl)cc3)CC2)cc1 7.08 µM, CCc1nc(C)ccc1OCC(=O)N(CC)CC 28.2 µM, Cc1cccc(-c2nc3ccc(C(=O)NCCN4CCN(C)CC4)cc3nc2-c2cccc(C)c2)c1 70.8 µM, CC(NC(=O)Nc1ccc2c(c1)OCO2)c1ccncc1 (stereo not given) 50.1 µM, C=CCn1c(SCn2nnc3ccccc3c2=O)nnc1-c1ccc(Cl)cc1 44.7 µM, COC(=O)CNC(c1ccccc1Cl)c1cc(Br)ccc1NC(=O)CCN1CCOCC1 (stereo not given) 39.8 µM, CCc1ccc(S(=O)(=O)Nc2cc3c(cc2N2CCCCC2)n(C)c(=O)c(=O)n3C)cc1 44.7 µM, CC[n+]1cc(C)ccc1/C=C/c1ccc(N(C)C)cc1 6.31 µM, Cn1cccc1C(=O)N1CCc2ccccc2C1 2 µM, CCOc1ccccc1N1CCN(C(=O)c2ccc3[nH]c(C)c(C)c3c2)CC1 79.4 µM, O=C1c2ccccc2C(=O)N1CCC(O)C[N+](=O)[O-] (stereo not given) 31.6 µM, COc1ccc(CN2CCCC(C(=O)N3CCCCC3)C2)cc1 (stereo not given) 11.2 µM, Cc1cccc(N2C(=O)SC(SC(=Nc3ccccc3)Nc3ccccc3)C2=O)c1 (stereo not given) 3.55 µM, C[n+]1ccccc1C1CCCC/C1=N\Nc1ccc([N+](=O)[O-])cc1[N+](=O)[O-] (stereo not given) 2 µM, CC(=O)Nc1ccc(S(=O)(=O)Nc2cc(C)cn(Cc3ccc(C)cc3)c2=O)cc1 44.7 µM, CCS(=O)(=O)N1Cc2ccccc2CC1C(=O)Nc1nc2ccc(F)cc2s1 (stereo not given) 31.6 µM, CCOC(=O)CNC(=O)CSc1nnc(-c2cccc(OC)c2)n1CC 50.1 µM
